Measurements taken from the supplement of paper PMC10849652.
Targets with a hit are over-represented here; the source holds about 8,800 in all. About 0.5% of all pairs of compound and target were hits. Unmarked numbers belong to inactive results.

compound: CC1=C(C=C(C=C1)NC(=O)C2=CC(=CC=C2)C(C)(C)C#N)NC3=CC4=C(C=C3)N=CN(C4=O)C; assay: log2 fold change, soluble protein after heating vs DMSO (PISA); higher = thermal stabilisation; K562 lysate, 10 uM; active = over 0.2 and 3.5 SD of the protein, either way, in both replicates (recomputed)
Summary of the method: (§1)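 The values are log-two fold changes in thermal stability compared with solvent controls and come from duplicates. They were obtained by TMTpro 16plex LC-MS/MS, with channel sums equalised, on the supernatant after 21,000xg for 90 min. That supernatant came from crude K562 extract at 1 mg/mL protein treated with 10 μM compound for 30 min, heated for 3 min across 48°C-58°C, pooled and brought to 0.5% NP-40 at 4°C.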

Sequence of UniProt Q8IZ69 (Q8IZ69 whole entry, looked up): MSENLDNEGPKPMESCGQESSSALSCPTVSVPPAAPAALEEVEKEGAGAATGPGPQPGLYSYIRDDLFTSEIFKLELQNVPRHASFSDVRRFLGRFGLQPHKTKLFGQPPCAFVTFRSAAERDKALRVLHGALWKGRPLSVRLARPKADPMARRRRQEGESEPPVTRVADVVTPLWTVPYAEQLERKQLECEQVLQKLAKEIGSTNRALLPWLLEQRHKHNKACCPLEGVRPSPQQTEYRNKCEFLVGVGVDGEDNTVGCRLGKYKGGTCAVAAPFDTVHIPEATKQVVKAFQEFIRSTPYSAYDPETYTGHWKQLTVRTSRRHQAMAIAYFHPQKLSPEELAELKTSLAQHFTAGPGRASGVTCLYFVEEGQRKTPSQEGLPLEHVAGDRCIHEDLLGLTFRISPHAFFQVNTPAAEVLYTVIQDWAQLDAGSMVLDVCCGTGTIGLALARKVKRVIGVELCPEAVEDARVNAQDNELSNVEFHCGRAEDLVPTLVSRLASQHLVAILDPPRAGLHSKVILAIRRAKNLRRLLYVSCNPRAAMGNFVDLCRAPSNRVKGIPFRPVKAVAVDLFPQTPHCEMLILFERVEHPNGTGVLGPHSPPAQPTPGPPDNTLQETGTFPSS
Sequence of UniProt Q01085 (Q01085 whole entry, looked up): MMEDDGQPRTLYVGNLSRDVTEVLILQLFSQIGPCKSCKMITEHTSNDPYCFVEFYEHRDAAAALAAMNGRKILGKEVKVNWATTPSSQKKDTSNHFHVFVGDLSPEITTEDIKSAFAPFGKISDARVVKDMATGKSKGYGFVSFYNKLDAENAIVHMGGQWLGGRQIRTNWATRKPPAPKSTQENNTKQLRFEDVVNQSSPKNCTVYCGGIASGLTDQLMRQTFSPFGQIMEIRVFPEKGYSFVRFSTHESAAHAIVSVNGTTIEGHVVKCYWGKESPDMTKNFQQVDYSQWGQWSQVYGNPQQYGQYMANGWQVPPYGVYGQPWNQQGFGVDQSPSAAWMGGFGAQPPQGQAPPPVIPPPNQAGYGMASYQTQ
Sequence of UniProt P51668 (P51668 whole entry, looked up): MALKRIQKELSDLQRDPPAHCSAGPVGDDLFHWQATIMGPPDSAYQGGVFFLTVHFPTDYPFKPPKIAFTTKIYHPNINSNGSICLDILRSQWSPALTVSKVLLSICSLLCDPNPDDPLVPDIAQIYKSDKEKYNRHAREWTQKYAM
Sequence of UniProt Q969Z0 (Q969Z0 whole entry, looked up): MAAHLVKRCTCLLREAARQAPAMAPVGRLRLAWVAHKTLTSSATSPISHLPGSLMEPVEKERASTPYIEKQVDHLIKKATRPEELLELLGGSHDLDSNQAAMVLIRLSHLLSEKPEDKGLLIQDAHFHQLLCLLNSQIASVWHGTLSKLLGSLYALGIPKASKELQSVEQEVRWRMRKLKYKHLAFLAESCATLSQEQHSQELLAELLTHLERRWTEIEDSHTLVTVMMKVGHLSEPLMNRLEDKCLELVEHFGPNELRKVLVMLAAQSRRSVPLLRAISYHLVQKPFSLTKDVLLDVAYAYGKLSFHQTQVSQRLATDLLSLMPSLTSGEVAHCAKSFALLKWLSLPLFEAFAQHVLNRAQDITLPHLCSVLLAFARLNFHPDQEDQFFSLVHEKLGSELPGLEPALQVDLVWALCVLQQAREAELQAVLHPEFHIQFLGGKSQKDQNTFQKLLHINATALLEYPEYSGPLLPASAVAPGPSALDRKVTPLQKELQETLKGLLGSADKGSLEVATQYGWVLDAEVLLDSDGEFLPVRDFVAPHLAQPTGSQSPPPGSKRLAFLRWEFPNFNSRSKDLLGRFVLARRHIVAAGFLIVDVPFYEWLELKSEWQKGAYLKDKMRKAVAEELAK
Sequence of UniProt Q12800 (Q12800 whole entry, looked up): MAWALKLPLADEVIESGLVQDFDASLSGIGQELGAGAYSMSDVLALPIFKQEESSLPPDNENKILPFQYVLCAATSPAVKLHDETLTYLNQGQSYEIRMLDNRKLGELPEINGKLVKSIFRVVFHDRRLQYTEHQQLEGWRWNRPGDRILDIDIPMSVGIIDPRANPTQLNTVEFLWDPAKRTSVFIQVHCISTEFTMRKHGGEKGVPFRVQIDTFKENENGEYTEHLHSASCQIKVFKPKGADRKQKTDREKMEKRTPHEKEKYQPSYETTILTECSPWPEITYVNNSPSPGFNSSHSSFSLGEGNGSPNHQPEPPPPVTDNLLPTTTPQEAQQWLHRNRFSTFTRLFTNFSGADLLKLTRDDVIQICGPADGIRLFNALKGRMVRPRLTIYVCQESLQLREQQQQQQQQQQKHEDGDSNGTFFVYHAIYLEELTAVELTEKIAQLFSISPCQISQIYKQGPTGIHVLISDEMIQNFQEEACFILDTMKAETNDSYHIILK
Sequence of UniProt Q9BRZ2 (Q9BRZ2 whole entry, looked up): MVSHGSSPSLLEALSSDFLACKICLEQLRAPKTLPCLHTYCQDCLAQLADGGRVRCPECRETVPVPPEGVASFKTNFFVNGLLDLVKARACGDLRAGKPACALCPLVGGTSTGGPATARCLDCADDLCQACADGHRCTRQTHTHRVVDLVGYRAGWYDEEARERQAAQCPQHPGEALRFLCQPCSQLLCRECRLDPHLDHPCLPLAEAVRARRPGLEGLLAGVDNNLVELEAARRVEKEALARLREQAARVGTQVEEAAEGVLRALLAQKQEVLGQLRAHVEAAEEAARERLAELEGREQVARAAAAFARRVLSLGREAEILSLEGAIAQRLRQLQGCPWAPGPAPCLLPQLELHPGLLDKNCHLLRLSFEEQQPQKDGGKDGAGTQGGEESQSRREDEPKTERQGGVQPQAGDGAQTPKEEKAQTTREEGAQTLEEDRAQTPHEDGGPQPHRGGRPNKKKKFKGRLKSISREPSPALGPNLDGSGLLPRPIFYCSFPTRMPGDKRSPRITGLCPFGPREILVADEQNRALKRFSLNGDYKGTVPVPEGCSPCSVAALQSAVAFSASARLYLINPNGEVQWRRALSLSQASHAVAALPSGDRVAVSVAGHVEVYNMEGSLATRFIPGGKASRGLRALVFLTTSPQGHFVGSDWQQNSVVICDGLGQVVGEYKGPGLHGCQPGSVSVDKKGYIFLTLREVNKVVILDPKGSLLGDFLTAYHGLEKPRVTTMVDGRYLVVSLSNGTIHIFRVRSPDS
Sequence of UniProt Q53H54 (Q53H54 whole entry, looked up): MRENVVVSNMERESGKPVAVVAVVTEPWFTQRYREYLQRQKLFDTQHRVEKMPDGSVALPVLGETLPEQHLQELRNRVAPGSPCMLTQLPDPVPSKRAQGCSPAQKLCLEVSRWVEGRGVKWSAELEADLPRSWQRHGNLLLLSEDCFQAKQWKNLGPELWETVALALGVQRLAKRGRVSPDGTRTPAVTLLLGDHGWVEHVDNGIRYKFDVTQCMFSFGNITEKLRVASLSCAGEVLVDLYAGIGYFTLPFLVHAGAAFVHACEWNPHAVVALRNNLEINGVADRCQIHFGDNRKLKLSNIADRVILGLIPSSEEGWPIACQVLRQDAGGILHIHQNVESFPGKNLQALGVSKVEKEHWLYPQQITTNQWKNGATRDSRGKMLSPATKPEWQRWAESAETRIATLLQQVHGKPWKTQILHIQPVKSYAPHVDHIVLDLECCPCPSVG
Sequence of UniProt Q6NXR4 (Q6NXR4 whole entry, looked up): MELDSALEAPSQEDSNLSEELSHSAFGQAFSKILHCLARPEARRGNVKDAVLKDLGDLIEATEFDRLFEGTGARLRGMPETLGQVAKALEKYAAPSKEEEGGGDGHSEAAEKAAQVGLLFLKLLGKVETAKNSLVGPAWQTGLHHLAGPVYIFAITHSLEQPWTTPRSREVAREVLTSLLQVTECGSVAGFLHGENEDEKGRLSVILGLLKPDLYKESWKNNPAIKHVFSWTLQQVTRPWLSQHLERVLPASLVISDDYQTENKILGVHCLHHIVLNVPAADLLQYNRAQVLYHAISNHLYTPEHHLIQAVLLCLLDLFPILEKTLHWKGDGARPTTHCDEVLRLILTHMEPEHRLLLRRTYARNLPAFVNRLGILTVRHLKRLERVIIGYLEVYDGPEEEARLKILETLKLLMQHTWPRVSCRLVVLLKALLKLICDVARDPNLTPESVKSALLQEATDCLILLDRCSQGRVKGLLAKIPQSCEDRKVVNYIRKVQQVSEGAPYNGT
Sequence of UniProt Q14258 (Q14258 whole entry, looked up): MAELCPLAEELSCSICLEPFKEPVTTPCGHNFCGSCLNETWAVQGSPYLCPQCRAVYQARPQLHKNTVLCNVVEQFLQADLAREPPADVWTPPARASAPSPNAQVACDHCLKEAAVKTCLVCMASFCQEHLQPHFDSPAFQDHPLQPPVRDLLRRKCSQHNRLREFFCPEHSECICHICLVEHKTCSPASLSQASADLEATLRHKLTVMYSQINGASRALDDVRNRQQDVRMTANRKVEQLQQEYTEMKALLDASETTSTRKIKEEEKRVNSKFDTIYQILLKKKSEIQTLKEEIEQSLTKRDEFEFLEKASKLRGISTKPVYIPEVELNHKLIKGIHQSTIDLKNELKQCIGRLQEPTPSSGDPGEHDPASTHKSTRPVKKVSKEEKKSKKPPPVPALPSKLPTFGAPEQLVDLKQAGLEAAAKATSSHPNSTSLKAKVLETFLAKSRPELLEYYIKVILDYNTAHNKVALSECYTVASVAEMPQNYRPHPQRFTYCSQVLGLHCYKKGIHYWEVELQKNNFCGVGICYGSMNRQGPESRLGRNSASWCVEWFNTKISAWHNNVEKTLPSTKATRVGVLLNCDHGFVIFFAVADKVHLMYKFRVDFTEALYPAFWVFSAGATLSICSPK
Sequence of UniProt P67936 (P67936 whole entry, looked up): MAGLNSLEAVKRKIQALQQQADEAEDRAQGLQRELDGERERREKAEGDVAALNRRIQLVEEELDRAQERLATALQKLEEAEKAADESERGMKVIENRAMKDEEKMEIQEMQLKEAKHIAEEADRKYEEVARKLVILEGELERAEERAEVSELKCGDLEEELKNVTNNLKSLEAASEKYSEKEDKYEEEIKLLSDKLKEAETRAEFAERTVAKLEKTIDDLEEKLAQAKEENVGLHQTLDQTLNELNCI

Question: TOR3A (UniProt Q9H497) was tested. Which log2 fold change did it give?
Answer: -0.036

Question: TRAF2 isoform 2 (UniProt Q12933) was tested. Which log2 fold change did it give?
Answer: 0.029

Question: With TBRG4 (UniProt Q969Z0) as the target, how does the log2 fold change read?
Answer: -0.041

Question: TBL3 (UniProt Q12788) was tested. Which log2 fold change did it give?
Answer: 0.027

Question: Which log2 fold change does the source give for UBE3B (UniProt Q7Z3V4) here?
Answer: -0.004

Question: With TRA2A (UniProt Q13595) as the target, how does the log2 fold change read?
Answer: 0.056

Question: TJP1 isoform 2 (UniProt Q07157) was tested. Which log2 fold change did it give?
Answer: 0.015

Question: With TPM4 isoform 2 (UniProt P67936) as the target, how does the log2 fold change read?
Answer: -0.06

Question: With TUBGCP3 (UniProt Q96CW5) as the target, how does the log2 fold change read?
Answer: 0.004

Question: For TGOLN2 isoform 7 (UniProt O43493), which log2 fold change is on record?
Answer: -0.033

Question: Which log2 fold change does the source give for TSPAN13 (UniProt O95857) here?
Answer: 0.088

Question: For TIMELESS (UniProt Q9UNS1), which log2 fold change is on record?
Answer: -0.01

Question: Which log2 fold change does the source give for TRMT2A (UniProt Q8IZ69) here?
Answer: -0.03

Question: TTC12 isoform 2 (UniProt Q9H892) was tested. Which log2 fold change did it give?
Answer: 0.037

Question: TMPO (UniProt P42167) was tested. Which log2 fold change did it give?
Answer: -0.043

Question: With TBK1 (UniProt Q9UHD2) as the target, how does the log2 fold change read?
Answer: -0.034

Question: With TGFBRAP1 (UniProt Q8WUH2) as the target, how does the log2 fold change read?
Answer: -0.005

Question: How did the log2 fold change turn out when TMEM14C (UniProt Q9P0S9) was run?
Answer: 0.048

Question: Which log2 fold change does the source give for TMEM164 (UniProt Q5U3C3) here?
Answer: 0.255

Question: For TPM3 (UniProt P06753), which log2 fold change is on record?
Answer: -0.038

Question: For TTI2 (UniProt Q6NXR4), which log2 fold change is on record?
Answer: -0.009

Question: With TBC1D23 (UniProt Q9NUY8) as the target, how does the log2 fold change read?
Answer: 0.014

Question: Which log2 fold change does the source give for TRIM25 (UniProt Q14258) here?
Answer: 0.005

Question: Which log2 fold change does the source give for UBE2D1 (UniProt P51668) here?
Answer: -0.002

Question: TPP2 (UniProt Q5VZU9) was tested. Which log2 fold change did it give?
Answer: -0.049

Question: TRMT12 (UniProt Q53H54) was tested. Which log2 fold change did it give?
Answer: 0.036

Question: How did the log2 fold change turn out when TCAF2 (UniProt A6NFQ2) was run?
Answer: -0.005

Question: With TRIM56 (UniProt Q9BRZ2) as the target, how does the log2 fold change read?
Answer: -0.06

Question: How did the log2 fold change turn out when TTC27 (UniProt Q6P3X3) was run?
Answer: -0.012

Question: With UBR5 (UniProt O95071) as the target, how does the log2 fold change read?
Answer: 0.013

Question: With TROAP (UniProt Q12815) as the target, how does the log2 fold change read?
Answer: -0.006

Question: For TUBGCP2 isoform 4 (UniProt Q9BSJ2), which log2 fold change is on record?
Answer: 0.035

Question: For TTC5 (UniProt Q8N0Z6), which log2 fold change is on record?
Answer: 0.017

Question: Which log2 fold change does the source give for TRIM33 (UniProt H0Y612) here?
Answer: -0.031

Question: Which log2 fold change does the source give for TP53RK (UniProt Q96S44) here?
Answer: 0

Question: TFCP2 (UniProt Q12800) was tested. Which log2 fold change did it give?
Answer: 0.059

Question: With TIAL1 isoform 2 (UniProt Q01085) as the target, how does the log2 fold change read?
Answer: -0.167

Question: For TRIM65 (UniProt Q6PJ69), which log2 fold change is on record?
Answer: 0.006

Question: How did the log2 fold change turn out when TTF2 (UniProt Q9UNY4) was run?
Answer: -0.058

Question: Which log2 fold change does the source give for TRAPPC9 isoform 2 (UniProt Q96Q05) here?
Answer: 0.02

compound: CC1=C(C=C(C=C1)NC(=O)C2=CC(=CC=C2)N(C)C)NC(=O)C3=CC=C(C=C3)O; assay: as above
Summary of the method: as §1

Question: Which log2 fold change does the source give for TOR3A (UniProt Q9H497) here?
Answer: 0.018

Question: TRAF2 isoform 2 (UniProt Q12933) was tested. Which log2 fold change did it give?
Answer: -0.009

Question: Which log2 fold change does the source give for TBRG4 (UniProt Q969Z0) here?
Answer: 0.044

Question: With TBL3 (UniProt Q12788) as the target, how does the log2 fold change read?
Answer: 0.046

Question: Which log2 fold change does the source give for UBE3B (UniProt Q7Z3V4) here?
Answer: -0.022

Question: How did the log2 fold change turn out when TRA2A (UniProt Q13595) was run?
Answer: 0.019

Question: For TJP1 isoform 2 (UniProt Q07157), which log2 fold change is on record?
Answer: 0.016

Question: Which log2 fold change does the source give for TPM4 isoform 2 (UniProt P67936) here?
Answer: -0.004

Question: With TUBGCP3 (UniProt Q96CW5) as the target, how does the log2 fold change read?
Answer: 0.106

Question: Which log2 fold change does the source give for TGOLN2 isoform 7 (UniProt O43493) here?
Answer: 0.051

Question: TSPAN13 (UniProt O95857) was tested. Which log2 fold change did it give?
Answer: 0

Question: Which log2 fold change does the source give for TIMELESS (UniProt Q9UNS1) here?
Answer: 0.029

Question: Which log2 fold change does the source give for TRMT2A (UniProt Q8IZ69) here?
Answer: 0.035

Question: How did the log2 fold change turn out when TTC12 isoform 2 (UniProt Q9H892) was run?
Answer: -0.14

Question: How did the log2 fold change turn out when TMPO (UniProt P42167) was run?
Answer: -0.006

Question: TBK1 (UniProt Q9UHD2) was tested. Which log2 fold change did it give?
Answer: 0.032

Question: For TGFBRAP1 (UniProt Q8WUH2), which log2 fold change is on record?
Answer: 0.009

Question: Which log2 fold change does the source give for TMEM14C (UniProt Q9P0S9) here?
Answer: 0.007

Question: How did the log2 fold change turn out when TMEM164 (UniProt Q5U3C3) was run?
Answer: 0.027

Question: How did the log2 fold change turn out when TPM3 (UniProt P06753) was run?
Answer: -0.016

Question: How did the log2 fold change turn out when TTI2 (UniProt Q6NXR4) was run?
Answer: -0.015

Question: For TBC1D23 (UniProt Q9NUY8), which log2 fold change is on record?
Answer: 0.012

Question: How did the log2 fold change turn out when TRIM25 (UniProt Q14258) was run?
Answer: 0.004

Question: With UBE2D1 (UniProt P51668) as the target, how does the log2 fold change read?
Answer: 0.043

Question: For TPP2 (UniProt Q5VZU9), which log2 fold change is on record?
Answer: -0.017

Question: With TRMT12 (UniProt Q53H54) as the target, how does the log2 fold change read?
Answer: 0.033

Question: Which log2 fold change does the source give for TCAF2 (UniProt A6NFQ2) here?
Answer: -0.021

Question: Which log2 fold change does the source give for TRIM56 (UniProt Q9BRZ2) here?
Answer: 0.014

Question: For TTC27 (UniProt Q6P3X3), which log2 fold change is on record?
Answer: 0.034

Question: Which log2 fold change does the source give for UBR5 (UniProt O95071) here?
Answer: 0.016

Question: For TROAP (UniProt Q12815), which log2 fold change is on record?
Answer: 0.08

Question: With TUBGCP2 isoform 4 (UniProt Q9BSJ2) as the target, how does the log2 fold change read?
Answer: 0.048

Question: For TTC5 (UniProt Q8N0Z6), which log2 fold change is on record?
Answer: 0.016

Question: For TRIM33 (UniProt H0Y612), which log2 fold change is on record?
Answer: -0.009

Question: With TP53RK (UniProt Q96S44) as the target, how does the log2 fold change read?
Answer: -0.02

Question: For TFCP2 (UniProt Q12800), which log2 fold change is on record?
Answer: -0.02

Question: How did the log2 fold change turn out when TIAL1 isoform 2 (UniProt Q01085) was run?
Answer: -0.06

Question: Which log2 fold change does the source give for TRIM65 (UniProt Q6PJ69) here?
Answer: 0.003

Question: With TTF2 (UniProt Q9UNY4) as the target, how does the log2 fold change read?
Answer: -0.018

Question: With TRAPPC9 isoform 2 (UniProt Q96Q05) as the target, how does the log2 fold change read?
Answer: -0.016
